# A number with no mark means an inactive call. Records with an inconclusive call do not appear. Activity calls are given as the source filed them. Unless noted, calls follow the shape of the dose curve; as a rule, active = well fitted curve in either direction with a large enough effect (not every such curve was filed as active); inconclusive = small, poorly fitted or top-dose-only effect, or another doubt; inactive = flat fitted curve, though single readings scatter.
# Key:
# [1] = AP1 Signaling Pathway (AID 357); details: ME-180 AP-1-bla reporter, EGF-induced, beta-lactamase ratio, 5 h; at 17.2 µM (top of the series) unless noted;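 also: ME-180 reporter cells stimulated with EGF at its EC50 level; % is scaled to controls: 0 for no effect and ±100 for the full control effect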
# Outline: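 Modulation of EGF-driven AP-1 transcription was assessed with a beta-lactamase reporter in ME-180 cells. Compound and EC50 EGF were co-incubated 5 hours at 37 °C before 2.5-hour CCF4 loading at room temperature and dual-emission reading.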
# [2] = NFAT Signaling Pathway (AID 444); details: Jurkat NFAT-bla M1, carbachol, beta-lactamase ratio, 5 h; at 17.2 µM (top of the series) unless noted;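 also: carbachol stimulus at about its EC50 of 1 µM final; % is scaled to controls: 0 for no effect and ±100 for the full control effect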
# Outline: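 Jurkat cells with NFAT-driven β-lactamase reporter and co-expressed M1 receptor, stimulated with carbachol (final 1 uM, ~EC50), compound titration, 5 h at 37 °C. CCF4 loaded 1 h at RT; 460/530 nm ratio gave %activity and AC50.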
# [3] = Stat Signaling Pathway (AID 446);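 also: ME-180 cervical cancer cells given 40 pM IL-6 alongside compound; SIE-controlled beta-lactamase reporter measured as 460/530 nm FRET emission ratio; % is scaled to controls: 0 for no effect and ±100 for the full control effect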
# Outline: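 Reporter line: ME-180 cervical carcinoma, SIE-beta-lactamase. Treatment: compound with 40 pM IL-6, 5 hrs, 37 C, in low-serum OPTI-MEM with 10 mM HEPES pH 7.3. Detection: 460/530 nm fluorescence.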
# [4] = biological target: Glucocorticoid receptor (Homo sapiens) (UniProt P04150); assay: GR-GFP Redistribution (AID 450;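 active = compounds whose dose series gives a full or clear partial fitted curve of increased nuclear translocation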; also: potency is read from the fitted curve at half-maximal effect); details: U2OS GR-GFP nuclear translocation, laser cytometry, 2 h
# Sequence of Glucocorticoid receptor (Homo sapiens) (P04150 whole entry, looked up, the tested form may be a part): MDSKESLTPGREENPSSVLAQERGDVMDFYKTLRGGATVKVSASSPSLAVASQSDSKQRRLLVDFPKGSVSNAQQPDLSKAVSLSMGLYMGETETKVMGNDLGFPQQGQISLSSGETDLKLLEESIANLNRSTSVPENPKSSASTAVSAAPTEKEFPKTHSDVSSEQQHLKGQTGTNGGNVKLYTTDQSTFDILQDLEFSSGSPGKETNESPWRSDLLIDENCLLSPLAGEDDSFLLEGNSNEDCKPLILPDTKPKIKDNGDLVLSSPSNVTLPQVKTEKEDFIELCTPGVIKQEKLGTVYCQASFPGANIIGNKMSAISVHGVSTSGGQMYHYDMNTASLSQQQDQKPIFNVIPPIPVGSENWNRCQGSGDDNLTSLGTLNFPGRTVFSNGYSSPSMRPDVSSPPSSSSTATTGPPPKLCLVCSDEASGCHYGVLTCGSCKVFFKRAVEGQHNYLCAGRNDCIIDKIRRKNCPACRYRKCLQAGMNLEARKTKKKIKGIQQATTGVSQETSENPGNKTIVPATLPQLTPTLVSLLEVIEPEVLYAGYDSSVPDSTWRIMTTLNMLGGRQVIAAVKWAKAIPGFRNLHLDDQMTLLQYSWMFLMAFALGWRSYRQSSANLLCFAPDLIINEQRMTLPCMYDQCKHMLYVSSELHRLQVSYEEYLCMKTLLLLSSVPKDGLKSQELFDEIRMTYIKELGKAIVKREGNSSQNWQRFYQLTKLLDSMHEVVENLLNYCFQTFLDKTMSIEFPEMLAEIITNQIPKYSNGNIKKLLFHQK
# [5] = biological target: Cytochrome P450 1A2 (Homo sapiens) (UniProt P05177); assay: p450-cyp1a2 (AID 410; calls by dose curve; also: potency is read from the fitted curve at half-maximal effect;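 as to activity change, negative = inhibition: -100% = full effect of reference inhibitor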)
# Sequence of Cytochrome P450 1A2 (Homo sapiens) (P05177 whole entry, looked up): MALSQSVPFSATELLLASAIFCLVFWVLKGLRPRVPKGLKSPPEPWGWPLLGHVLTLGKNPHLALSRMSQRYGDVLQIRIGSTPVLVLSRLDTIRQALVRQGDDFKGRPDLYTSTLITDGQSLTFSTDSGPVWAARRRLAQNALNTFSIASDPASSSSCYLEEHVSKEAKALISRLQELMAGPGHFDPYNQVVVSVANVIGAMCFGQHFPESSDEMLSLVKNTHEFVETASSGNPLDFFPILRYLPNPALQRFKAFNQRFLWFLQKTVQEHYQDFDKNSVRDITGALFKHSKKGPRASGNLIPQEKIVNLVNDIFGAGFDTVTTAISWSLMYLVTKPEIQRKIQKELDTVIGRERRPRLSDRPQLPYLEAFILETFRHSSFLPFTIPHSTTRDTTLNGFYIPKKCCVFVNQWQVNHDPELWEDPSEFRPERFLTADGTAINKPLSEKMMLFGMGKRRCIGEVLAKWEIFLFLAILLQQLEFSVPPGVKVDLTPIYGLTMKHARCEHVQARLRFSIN
# Outline: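 Inhibition was calculated relative to 57 uM furafylline (full inhibition). The reaction used human CYP1A2 at 20nM with Luciferin-ME at its Km, 100uM, driven by an NADPH-regenerating system for 60 min at room temperature.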
# [6] = biological target: Glucocorticoid receptor (Homo sapiens) (UniProt P04150); assay: GR-EFC Redistribution (AID 451; calls by dose curve; also: potency is read from the fitted curve at half-maximal effect); details: CHO-K1 GR-EFC translocation, beta-gal luminescence, 2 h
# Outline: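 CHO-K1 cells expressing nuclear EA and GR-ED fragments of b-gal; compounds titrated up to 46 uM final, 2 h at 37 C. GR nuclear translocation read as complemented b-gal luminescence after 1 h RT detection.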
# [7] = biological target: 3',5'-cyclic-AMP phosphodiesterase 4B (Homo sapiens) (UniProt Q07343); assay: qHTS Assay for Inhibitors of PDE-IV (AID 607; active = well fitted activation curve with a large enough effect in the main read-out, with a control signal flat, not every such curve was filed as active; also: % of control where 0% means no effect)
# Sequence of 3',5'-cyclic-AMP phosphodiesterase 4B (Homo sapiens) (Q07343 whole entry, looked up): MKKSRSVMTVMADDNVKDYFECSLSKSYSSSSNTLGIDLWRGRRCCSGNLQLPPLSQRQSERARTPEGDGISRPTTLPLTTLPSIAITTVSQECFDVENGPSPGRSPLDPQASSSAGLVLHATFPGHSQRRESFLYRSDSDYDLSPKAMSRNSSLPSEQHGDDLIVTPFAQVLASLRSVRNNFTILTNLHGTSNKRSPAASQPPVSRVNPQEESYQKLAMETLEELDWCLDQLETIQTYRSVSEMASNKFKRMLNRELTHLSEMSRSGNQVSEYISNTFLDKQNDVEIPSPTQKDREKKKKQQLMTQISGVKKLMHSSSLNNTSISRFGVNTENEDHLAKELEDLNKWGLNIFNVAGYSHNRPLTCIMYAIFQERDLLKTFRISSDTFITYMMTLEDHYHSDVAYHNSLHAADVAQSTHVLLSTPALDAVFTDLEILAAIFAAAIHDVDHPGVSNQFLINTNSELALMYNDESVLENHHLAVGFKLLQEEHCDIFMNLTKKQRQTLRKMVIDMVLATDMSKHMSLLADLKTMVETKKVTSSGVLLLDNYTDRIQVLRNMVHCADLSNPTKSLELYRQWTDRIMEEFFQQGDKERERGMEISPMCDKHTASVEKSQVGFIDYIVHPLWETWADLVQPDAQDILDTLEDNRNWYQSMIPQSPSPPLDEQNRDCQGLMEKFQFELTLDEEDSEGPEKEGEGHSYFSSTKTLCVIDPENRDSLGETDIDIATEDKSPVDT
# Outline: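 Cell-based read-out of cAMP via a modified cyclic nucleotide-gated channel and membrane potential dye (535/590 nm) in HEK293 cells expressing PDE4 endogenously. Compounds tested up to 22.9 uM final; 100 uM RO 20-1724 reference.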
# [8] = biological target: Guanine nucleotide-binding protein G(i) subunit alpha-1 (Homo sapiens) (UniProt P63096); assay: qHTS Assay for Inhibitors of RGS12 GoLoco Motif Activity (Green Fluorophore) (AID 879; active = well fitted curve in the direction sought with a large enough effect; an effect the other way counts as inactive or inconclusive;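 also: 0% = labeled peptide with Gαi1 and full inhibition = labeled peptide alone without protein; negative values mean loss of peptide binding seen as reduced polarization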)
# Sequence of Guanine nucleotide-binding protein G(i) subunit alpha-1 (Homo sapiens) (P63096 whole entry, looked up): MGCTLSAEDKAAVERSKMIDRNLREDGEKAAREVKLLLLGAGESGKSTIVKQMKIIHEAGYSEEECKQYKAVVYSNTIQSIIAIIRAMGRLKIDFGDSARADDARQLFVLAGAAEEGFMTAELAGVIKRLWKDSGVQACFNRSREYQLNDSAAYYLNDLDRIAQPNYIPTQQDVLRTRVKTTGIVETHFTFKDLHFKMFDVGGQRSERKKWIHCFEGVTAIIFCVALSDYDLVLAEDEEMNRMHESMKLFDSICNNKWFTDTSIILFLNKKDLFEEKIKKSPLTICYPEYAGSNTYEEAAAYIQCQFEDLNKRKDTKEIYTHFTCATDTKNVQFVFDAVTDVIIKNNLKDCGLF
# Outline: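 Fluorescence polarization assay: 50 nM Gαi1 with 10 nM FITC-labeled RGS12 GoLoco peptide in 10 mM Tris pH 7.5, 150 mM NaCl, 0.1 mM GDP, 0.05% NP40, 10 min at room temperature with compound.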
# [9] = qHTS Assay for Identification of Small Molecule Antagonists for Thrombopoietin (TPO) Signaling Pathway (AID 918; active = well fitted curve in the direction sought with a large enough effect; an effect the other way counts as inactive or inconclusive; also: potency is read from the fitted curve at half-maximal effect; nearly all actives have a fitted effect of over 60% in size); details: TPO-dependent cell signaling reporter, antagonist mode
# Outline: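 First, Ba/F3 reporter cells expressing human TPO receptor were held overnight without IL-3. Next, compound and 26 pM TPO were added. After 24 hrs incubation at 37 C, luciferase luminescence under the Glycoprotein IIb promoter was recorded.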
# [10] = biological target: Muscarinic acetylcholine receptor M1 (Rattus norvegicus) (UniProt P08482); assay: qHTS Assay for Antagonists of Acetylcholine Muscarinic M1 Receptor: Kinetic Measurement of Intracellular Calcium Response (AID 943; active = well fitted curve in the direction sought with a large enough effect; an effect the other way counts as inactive or inconclusive;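 also: Fluo-4 calcium signal as peak divided by basal fluorescence over 4 min; nearly all actives have a fitted effect of over 75% in size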)
# Sequence of Muscarinic acetylcholine receptor M1 (Rattus norvegicus) (P08482 whole entry, looked up): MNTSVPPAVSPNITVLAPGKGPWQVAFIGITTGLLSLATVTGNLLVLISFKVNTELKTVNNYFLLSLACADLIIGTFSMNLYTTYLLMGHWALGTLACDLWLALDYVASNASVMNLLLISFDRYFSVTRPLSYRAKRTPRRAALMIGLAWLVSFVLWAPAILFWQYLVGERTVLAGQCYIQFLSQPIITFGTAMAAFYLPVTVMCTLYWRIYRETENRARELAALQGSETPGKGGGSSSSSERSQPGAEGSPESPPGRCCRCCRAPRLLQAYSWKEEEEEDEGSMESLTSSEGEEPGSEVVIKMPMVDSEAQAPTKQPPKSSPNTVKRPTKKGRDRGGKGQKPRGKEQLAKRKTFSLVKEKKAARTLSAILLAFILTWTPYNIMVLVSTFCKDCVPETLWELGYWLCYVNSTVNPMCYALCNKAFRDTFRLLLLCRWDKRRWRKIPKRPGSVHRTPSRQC
# Outline: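 Intracellular calcium flux, recorded with Fluo-4 in a kinetic plate reader, served as signal; the response to carbachol at EC80 (100 nM final) was taken as maximal over minimal fluorescence after a 10 min compound pre-incubation in rat M1-CHO cells.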
# [11] = biological target: Muscarinic acetylcholine receptor M1 (Rattus norvegicus) (UniProt P08482); assay: qHTS Assay for Antagonists of Acetylcholine Muscarinic M1 Receptor: Measurement of IP-One Response (AID 944; active = well fitted curve in the direction sought with a large enough effect; an effect the other way counts as inactive or inconclusive; also: nearly all actives have a fitted effect of over 75% in size)
# Outline: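 Steps: plate transfected CHO-M1 cells overnight; add test compound, 10 min; add carbachol (200 nM, EC80) in stimulation buffer with LiCl; incubate 30 min; add labelled IP1 tracer and anti-IP1 antibody in lysis buffer; read HTRF after 10 min.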
# [12] = biological target: Pyruvate kinase PKM (Homo sapiens) (UniProt P14618); assay: qHTS Assay for Activators of Human Muscle Pyruvate Kinase (AID 954; active = well fitted curve in the direction sought with a large enough effect, not every such curve was filed as active;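 also: 0% = uninhibited enzyme and -100% = no enzyme or full thiadiazolimine inhibition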)
# Sequence of Pyruvate kinase PKM (Homo sapiens) (P14618 whole entry, looked up): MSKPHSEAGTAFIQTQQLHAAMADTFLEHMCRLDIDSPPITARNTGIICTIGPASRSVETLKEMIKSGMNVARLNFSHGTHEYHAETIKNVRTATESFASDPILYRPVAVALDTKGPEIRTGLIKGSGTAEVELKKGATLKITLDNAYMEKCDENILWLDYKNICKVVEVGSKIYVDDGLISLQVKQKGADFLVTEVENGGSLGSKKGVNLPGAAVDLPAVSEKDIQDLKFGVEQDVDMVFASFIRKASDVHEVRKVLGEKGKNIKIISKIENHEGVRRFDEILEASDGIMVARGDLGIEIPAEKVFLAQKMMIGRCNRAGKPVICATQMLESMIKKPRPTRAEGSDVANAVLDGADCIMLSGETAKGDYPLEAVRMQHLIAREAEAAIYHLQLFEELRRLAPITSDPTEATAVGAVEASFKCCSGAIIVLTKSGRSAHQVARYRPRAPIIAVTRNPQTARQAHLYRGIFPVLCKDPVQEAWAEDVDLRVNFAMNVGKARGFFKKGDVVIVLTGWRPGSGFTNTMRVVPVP
# Outline: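 Human PKM2 activity is measured as ATP generation, detected by luciferase-coupled luminescence. The enzyme (0.1 nM) acts on 0.5 mM PEP and 0.1 mM ADP for 1 h at ambient temperature; data are normalized to uninhibited and full-inhibition wells.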
# [13] = biological target: Alpha-galactosidase (Coffea arabica) (UniProt Q42656); assay: Counterscreen for Glucocerebrosidase Inhibitors: qHTS Assay for Coffee Bean alpha-Galactosidase at pH 4.5 (AID 957; active = well fitted curve in the direction sought with a large enough effect; an effect the other way counts as inactive or inconclusive;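 also: plate controls were enzyme alone for no effect and no enzyme for full effect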)
# Sequence of Alpha-galactosidase (Coffea arabica) (Q42656 whole entry, looked up): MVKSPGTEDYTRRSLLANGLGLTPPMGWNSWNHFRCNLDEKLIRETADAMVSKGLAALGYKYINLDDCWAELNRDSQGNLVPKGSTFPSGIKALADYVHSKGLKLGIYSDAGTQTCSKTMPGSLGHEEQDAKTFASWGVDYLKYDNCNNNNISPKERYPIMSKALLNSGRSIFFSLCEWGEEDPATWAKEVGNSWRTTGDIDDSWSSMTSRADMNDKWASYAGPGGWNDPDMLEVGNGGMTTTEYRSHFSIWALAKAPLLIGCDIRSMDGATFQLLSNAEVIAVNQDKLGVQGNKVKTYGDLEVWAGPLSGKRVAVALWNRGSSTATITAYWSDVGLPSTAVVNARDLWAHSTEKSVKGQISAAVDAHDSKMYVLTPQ
# Outline: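 AC50 values derive from Hill-equation modeling of concentration-response data, normalized to no-enzyme and full-activity controls. The pH 4.5 citrate assay used 2 nM coffee bean enzyme and 80 uM fluorogenic substrate for 20 min.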
# [14] = biological target: Alpha-galactosidase A (Homo sapiens) (UniProt P06280); assay: Counterscreen for Glucocerebrosidase Inhibitors: qHTS Assay for Human alpha-Galactosidase at pH 4.5 (AID 992; active = well fitted curve in the direction sought with a large enough effect; an effect the other way counts as inactive or inconclusive; also: 0% is about no effect)
# Sequence of Alpha-galactosidase A (Homo sapiens) (P06280 whole entry, looked up): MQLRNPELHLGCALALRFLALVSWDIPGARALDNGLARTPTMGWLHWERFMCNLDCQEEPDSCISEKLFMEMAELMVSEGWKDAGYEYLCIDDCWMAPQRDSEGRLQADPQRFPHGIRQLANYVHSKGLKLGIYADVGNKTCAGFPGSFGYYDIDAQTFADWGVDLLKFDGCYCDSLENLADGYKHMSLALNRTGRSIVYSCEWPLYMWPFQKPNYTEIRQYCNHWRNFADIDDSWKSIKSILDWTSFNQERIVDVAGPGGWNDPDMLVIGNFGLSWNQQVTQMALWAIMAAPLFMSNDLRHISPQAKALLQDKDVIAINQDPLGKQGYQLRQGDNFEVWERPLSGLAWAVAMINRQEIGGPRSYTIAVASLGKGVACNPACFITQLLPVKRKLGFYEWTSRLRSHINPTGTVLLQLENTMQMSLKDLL
# Outline: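 Quantitative HTS: compounds tested from 0.7 nM up to 77 uM against 2 nM enzyme with 80 uM 4-MU alpha-D-galactopyranoside. The 20 min room-temperature reaction is stopped with 1M NaOH/1M glycine, pH 10.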
# [15] = biological target: alpha-glucosidase (Oryza sativa, rice) (UniProt Q653V4); assay: Counterscreen for Glucocerebrosidase Inhibitors: qHTS Assay for Rice alpha-Glucosidase at pH 5.0 (AID 997; active = well fitted curve in the direction sought with a large enough effect; an effect the other way counts as inactive or inconclusive;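 also: 0% = full activity with enzyme and -100% = basal without enzyme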)
# Outline: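 Rice alpha-glucosidase (4 nM final) with 400 uM 4-methylumbelliferyl-alpha-D-glucopyranoside in citrate buffer pH 5.0, 20 min at room temperature, stopped at pH 10; fluorescence 365/440 nm, compounds 0.7 nM–77 uM, AC50 from Hill fits.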
# [16] = biological target: Alpha-galactosidase (Coffea arabica) (UniProt Q42656); assay: Counterscreen for Glucocerebrosidase Inhibitors: qHTS Assay for Coffee Bean alpha-Galactosidase at pH 5.9 (AID 998; active = well fitted curve in the direction sought with a large enough effect; an effect the other way counts as inactive or inconclusive;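 also: plate controls were uninhibited enzyme for no effect and no-enzyme basal signal for full effect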)
# Outline: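 Green coffee bean enzyme (2 nM) with 4-methylumbelliferyl alpha-D-galactopyranoside (80 uM) in 50 mM citric acid, 0.005% Tween-20, pH 5.9, 20 min at room temperature; compounds 0.7 nM–77 uM. Stopped at pH 10, fluorescence Ex365/Em440; Hill-fit AC50.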
# [17] = biological target: Mitogen-activated protein kinase 10 (Mus musculus) (UniProt Q61831); assay: JNK3 AlphaScreen Assay (AID 530);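 also: kinase came from lysate of stimulated human HepG2 cells; signal reports phosphorylation of biotinylated GST-cJun 1-79 at Ser73 with 10 µM ATP; % is scaled to controls: 0 for no effect and ±100 for the full control effect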
# Outline: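 qHTS format: compounds tested as titrations against IL-1beta/TNF-alpha-activated HepG2 lysate JNK3 with biotin-GST-cJun substrate and 10 uM ATP at room temperature. Loss of anti-phospho-cJun AlphaScreen signal indicates inhibition.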
# [18] = biological target: Cytochrome P450 2D6 (Homo sapiens) (UniProt P10635); assay: qHTS Assay for Inhibitors and Substrates of Cytochrome P450 2D6 (AID 891; active = well fitted curve in the direction sought with a large enough effect; an effect the other way counts as inactive or inconclusive; also: potency is read from the fitted curve at half-maximal effect; nearly all actives have a fitted effect of over 60% in size)
# Sequence of Cytochrome P450 2D6 (Homo sapiens) (P10635 whole entry, looked up): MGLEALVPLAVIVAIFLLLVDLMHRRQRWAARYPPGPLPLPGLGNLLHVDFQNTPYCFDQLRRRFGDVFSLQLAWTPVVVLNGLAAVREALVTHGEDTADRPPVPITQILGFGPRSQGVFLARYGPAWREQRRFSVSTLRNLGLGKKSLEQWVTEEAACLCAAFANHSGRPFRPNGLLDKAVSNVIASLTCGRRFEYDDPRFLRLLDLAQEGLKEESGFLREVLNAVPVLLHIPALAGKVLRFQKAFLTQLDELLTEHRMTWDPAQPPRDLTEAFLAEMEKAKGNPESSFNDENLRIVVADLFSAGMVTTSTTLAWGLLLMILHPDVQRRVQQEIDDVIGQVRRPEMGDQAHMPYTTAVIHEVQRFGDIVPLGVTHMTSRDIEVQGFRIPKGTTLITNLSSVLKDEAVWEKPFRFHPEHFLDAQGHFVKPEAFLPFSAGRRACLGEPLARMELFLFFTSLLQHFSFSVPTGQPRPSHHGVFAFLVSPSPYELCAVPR
# Outline: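 Human CYP2D6 (5 nM) with 30 uM Luciferin-ME EGE (at Km) in 100 mM KPO4, compound preincubated 10 min, then NADPH regeneration system for 60 min at room temperature. Luciferin read by luminescence; normalized to 1.43 uM quinidine.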
# [19] = qHTS Assay for Identification of Small Molecule Antagonists for NFkB Signaling Pathway (AID 895; active = well fitted inhibition curve with a large enough effect in the signal ratio, with a control signal flat, not every such curve was filed as active; the % refers to the signal ratio; also: potency is read from the fitted curve at half-maximal effect)
# Outline: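 ME-180 NFkB-bla cells (beta-lactamase under NFkB response element), plated overnight, treated with compound then 10 pM TNF alpha (about EC50) for 5 hrs at 37 C. LiveBLAzer FRET read at 460/530 nm emission, 405 nm excitation.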
# [20] = qHTS Assay for Identification of Small Molecule Agonists for Thrombopoietin (TPO) Signaling Pathway (AID 917; active = well fitted curve in the direction sought with a large enough effect; an effect the other way counts as inactive or inconclusive; also: % is scaled to controls: 0 for no effect and ±100 for the full control effect)
# Outline: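 We measured Glycoprotein IIb promoter–luciferase output in IL-3-starved Ba/F3 murine cells expressing the human TPO receptor after 24 hrs at 37 C with compounds and 26 pM TPO.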
smiles,measurement,setting,value
CCCCCCn1c(O)c(C=NCCCn2ccnc2)c(=O)[nH]c1=O,"activity change, negative = inhibition",[1],-8.92%
same,"activity change, negative = inhibition",[2],-9.29%
same,outcome,[3],inactive
same,Potency,[4],> 20.6 µM
CCN(CC)CCN=Cc1c(O)n(CCc2ccccc2)c(=O)[nH]c1=O,"activity change, negative = inhibition",[1],-7.05%
same,"activity change, negative = inhibition",[2],-1.81%
same,outcome,[3],inactive
same,Potency,[4],> 20.6 µM
COCCOC(=O)c1c(N)n(Cc2ccco2)c2nc3ccccc3nc12,"activity change, negative = inhibition",[1],-12.5%
same,"activity change, negative = inhibition",[2],16.1%
same,outcome,[3],inactive
same,Potency,[4],> 20.6 µM
O=C1c2ccccc2C(=O)N1Cc1nc2ccccc2c(=O)n1-c1cccnc1,"activity change, negative = inhibition",[1],24%
same,"activity change, negative = inhibition",[2],-3.03%
same,outcome,[3],inactive
same,Potency,[4],> 20.6 µM
N[C@@H]1CCc2cc(O)c(O)cc2C1,"activity change, negative = inhibition",[1],-9.85% [at 38 µM]
same,Potency,[5],inactive
same,outcome,[3],inactive
same,Potency,[4],> 46 µM
same,Potency,[6],> 46 µM
same,outcome,[7],inactive
same,Potency,[8],inactive
same,Potency,[9],10 µM (active)
same,Potency,[10],inactive
same,Potency,[11],inactive
same,outcome,[12],inactive
same,outcome,[13],inactive
same,outcome,[14],inactive
same,outcome,[15],inactive
same,outcome,[16],inactive
O=c1[nH]c(O)c(C=NC2CCN(Cc3ccccc3)CC2)c(=O)[nH]1,"activity change, negative = inhibition",[1],5.09%
same,"activity change, negative = inhibition",[2],-19.6%
same,outcome,[3],inactive
same,Potency,[4],> 20.6 µM
CC(=O)[C@@]1(O)CC[C@H]2[C@@H]3CC=C4C[C@@H](O)CC[C@]4(C)[C@H]3CC[C@@]21C,"activity change, negative = inhibition",[1],0.531%
same,"activity change, negative = inhibition",[2],10.8%
same,outcome,[3],inactive
same,Potency,[4],> 20.6 µM
CCCCNC(=O)Nc1ccc(C(O)(C(=O)OC)C(F)(F)F)cc1 (configuration not stated),"activity change, negative = inhibition",[1],-12.1%
same,"activity change, negative = inhibition",[2],26.8%
same,outcome,[3],inactive
same,Potency,[4],> 20.6 µM
C[C@H](N[C@@H](C)CCc1ccccc1)[C@H](O)c1ccc(O)cc1,"activity change, negative = inhibition",[1],10.2% [at 38 µM]
same,Potency,[5],7.94 µM (active)
same,outcome,[3],inactive
same,Potency,[4],> 46 µM
same,Potency,[6],> 46 µM
same,outcome,[17],inactive
same,outcome,[7],inactive
same,Potency,[8],inactive
same,Potency,[18],2 µM (active)
same,Potency,[19],0.0089 µM [stimulated with 10 pM TNF alpha] (active)
same,outcome,[20],inactive
same,outcome,[12],inactive
same,outcome,[13],inactive
same,outcome,[14],inactive
same,outcome,[15],inactive
same,outcome,[16],inactive
CCCCC1(CN2CCCC2=O)C(=O)NC(=O)NC1=O,"activity change, negative = inhibition",[1],7.49%
same,"activity change, negative = inhibition",[2],-2.56%
same,outcome,[3],inactive
same,Potency,[4],> 20.6 µM
CCCC12CN3CN(C1)CC(CCC)(C3)C2O (configuration not stated),"activity change, negative = inhibition",[1],21.7%
same,"activity change, negative = inhibition",[2],-5.01%
same,outcome,[3],inactive
same,Potency,[4],> 20.6 µM

# From PubChem BioAssay (NCATS)
